Source: PubChem BioAssay AID504374 (National Center for Advancing Translational Sciences (NCATS), 2011)
Where “and” joins values, the source holds several entries; their conditions need not be identical. Identical values can stand only once. About 100 (6.7%) of roughly 1,500 compounds were called active. Entries that show only a call come without a potency. Inconclusive results (about 7%) are left out. This is one part of a sample in which actives are shown more often than they occur. The call rests on the fitted dose curve; in most records, active means well fitted inhibition curve with a large enough effect; inconclusive means small, poorly fitted or top-dose-only effect, or effect the other way; inactive means flat fitted curve, though single readings scatter.

What follows are molecules tested against Runt-related transcription factor 1 (Homo sapiens) + Core-binding factor subunit beta (Homo sapiens) (UniProt Q01196+Q13951) (assay: qHTS Assay for Compounds Blocking the Interaction Between CBF-beta and RUNX1 for the Treatment of Acute Myeloid Leukemia: Hit Validation). Conditions: AlphaScreen CBFb-His/RUNX1-biotin binding; series mostly up to 59.8 µM.
Summary of the method: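 Compounds were added to a premixed CBF-beta-His/RUNX1-biotin complex (30 nM each, 20 min) for 15 min. Nickel and streptavidin AlphaScreen beads followed for 90 min at room temperature, with emission at 440 nm […].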
Further: nearly all actives have a fitted effect of over 60% in size.
Potency means the concentration at half of the fitted maximal effect.

Sequence of Runt-related transcription factor 1 (Homo sapiens) + Core-binding factor subunit beta (Homo sapiens) (Q01196 whole entry, looked up): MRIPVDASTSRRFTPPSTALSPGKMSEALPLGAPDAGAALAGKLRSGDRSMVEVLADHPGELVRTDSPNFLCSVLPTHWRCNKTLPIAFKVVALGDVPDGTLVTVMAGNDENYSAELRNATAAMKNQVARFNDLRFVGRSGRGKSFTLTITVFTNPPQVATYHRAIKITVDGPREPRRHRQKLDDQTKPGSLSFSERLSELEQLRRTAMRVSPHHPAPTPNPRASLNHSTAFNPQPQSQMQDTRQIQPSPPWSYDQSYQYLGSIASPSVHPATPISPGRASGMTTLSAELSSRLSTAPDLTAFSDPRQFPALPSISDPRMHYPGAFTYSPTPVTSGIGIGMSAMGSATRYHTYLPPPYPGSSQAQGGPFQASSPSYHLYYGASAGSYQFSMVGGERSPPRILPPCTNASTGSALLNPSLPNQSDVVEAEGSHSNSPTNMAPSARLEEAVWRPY
Sequence of Runt-related transcription factor 1 (Homo sapiens) + Core-binding factor subunit beta (Homo sapiens) (Q13951 whole entry, looked up): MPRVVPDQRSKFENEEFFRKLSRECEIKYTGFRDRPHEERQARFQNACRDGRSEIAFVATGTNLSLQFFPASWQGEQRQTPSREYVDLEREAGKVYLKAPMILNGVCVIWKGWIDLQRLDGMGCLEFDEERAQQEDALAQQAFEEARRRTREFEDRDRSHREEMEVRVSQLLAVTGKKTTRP

SMILES | Potency
CCOC(=O)c1nnn2c1nc(N1CCN(C)CC1)c1ccccc12 | inactive
CC1CC(C)(C)OC(C[N+]2(C)CCCCC2)O1 (centres undefined) | inactive
NC(=O)c1cccnc1Oc1ccc(Cl)cc1 | inactive
O=C(CCCCCCCCCCC(=O)NCc1cccnc1)NCc1cccnc1 | inactive
O=C(O)c1cc2ccccc2cc1Nc1ccccc1 | inactive
Cc1cc(=O)cc2oc3cc(N)c(-c4c(C)cc(O)cc4O)c(C)c3nc1-2 | 8.88 µM (active)
CC(C)CC(=O)NC(=S)Nc1ccccc1N1CCCC1 | inactive
Oc1cccc(O)c1O | 3.97 µM (active)
CCCC(=O)c1cc(O)c(O)cc1O | 4.47 µM (active)
Cc1cccnc1NC(=O)c1csnn1 | inactive
Cc1onc(-c2c(Cl)cccc2Cl)c1C(=O)Nc1nc(C(C)(C)C)cs1 | inactive
Cc1ccc2[nH]cc(CCNC(=O)/C=C/c3ccco3)c2c1 | inactive
Cc1cccc(C)c1NC(=S)N1CCOCC1 | inactive
O=c1[nH]nc(N/N=C/c2ccc(Cl)cc2Cl)c(=O)[nH]1 | inactive
COc1ccc(C2=NOC(CNC(=O)c3ccccc3Br)C2)c(OC)c1 (centres undefined) | inactive
CC(=O)c1c(C)nc(Nc2nc3ccccc3s2)nc1C | inactive
Cc1ccc2nc(-c3ccc(N)cc3)sc2c1 | inactive
Cc1nn(-c2ccccc2)c(NC(=O)c2cccs2)c(-c2ccccc2Cl)c1=O | inactive
Cc1ccc(C)c(C(=O)CCC(=O)O)c1 | inactive
C/C(=N\O)c1c(O)cc(-c2ccccc2)n(-c2ccccc2)c1=O | inactive
Cc1cccc(-c2n[nH]c(=S)n2/N=C/c2cccs2)c1 | inactive
CCN(CC)c1ccc(/C=N/NC(=O)c2ccco2)c(O)c1 | 31.6 µM (active)
COc1ccc(-n2c(=S)[nH]c(=O)c3cccnc32)cc1 | inactive
CC(=O)c1cc(O)c2ccccc2c1O | inactive
Cc1ccc(N2CC(c3nc4ccccc4n3C)CC2=O)cc1 (centres undefined) | inactive

SMILES | Potency
O=C(/C=C/c1ccccc1)Nc1cccnc1Oc1ccccc1F | inactive
Cc1ccc(Cl)cc1NC(=S)NN | inactive
CC1CC(=O)Nc2ccccc2N1S(=O)(=O)c1ccc(Cl)cc1 (centres undefined) | inactive
CCOC(=O)C(=CNNc1c(C)csc1C(=O)OC)C(=O)OCC | inactive
COc1ccccc1C1CCN(C(=O)c2cccs2)CC1 | inactive
NC(=O)C1CCN(c2c([N+](=O)[O-])cc(C(F)(F)F)cc2[N+](=O)[O-])CC1 | inactive
Oc1ccccc1/C=N/Nc1ncc(Br)cn1 | 3.55 µM (active)
CN(C)c1ccc(N2C(=O)CC(c3ccccc3)CC2=O)cc1 | inactive
CCOc1ccc(Nc2nc(N)nc(CSC(=S)N3CCOCC3)n2)cc1 | inactive
Cc1cc(NC(=O)c2c(-c3c(F)cccc3Cl)noc2C)no1 | inactive
O=c1[nH]cc(I)cc1I | 17.3 µM (active)
O=c1c(O)cccc2cc(O)c(O)c(O)c12 | 447 nM (active) and 631 nM (active)
CCOP(=O)(c1ccc(N(C)C)cc1)C(O)c1cccnc1 (centres undefined) | inactive
COc1ccc(/C(C)=N/NC(=O)CNC(=O)Cc2ccccc2)c(OC)c1 | inactive
O=C1Nc2ccccc2C1(O)Cc1ccccn1 (centres undefined) | inactive
Cc1ccc(C2N=C(N)Nc3nc(=O)c4ccccc4n32)cc1 (centres undefined) | inactive
COc1ccc(C(=O)/C=C/Nc2cc(C)ccn2)cc1 | inactive
Cc1ccc(C(=O)CSc2nnc(-c3snnc3C)n2C2CC2)cc1 | inactive
CC1(C)C(CC2OCC(CN3CCCCC3)O2)[C@H]2CC[C@@H]1C2 (some centres undefined) | inactive
COc1ccccc1NC(=O)Nc1sccc1-c1nc2ccccc2s1 | inactive
CC1=CC(=O)CC(C)(C)C1(O)/C=C/C(C)=C/C(=O)O (centres undefined) | inactive
CN(C)NC(=S)NC1CCS(=O)(=O)C1 (centres undefined) | inactive
Cc1ccccc1NC(=S)N(CCN(C)C)C(C)c1ccccn1 (centres undefined) | 4.86 µM (active)
Nc1ccc2nc3c(=O)[nH]c(=S)[nH]c3nc2c1 | 2.51 µM (active)
Cc1nn(C)cc1/C=N/NC(=O)c1ccco1 | inactive

SMILES | Potency
CC(C)(C)OC(=O)N1CCCN(C(=O)Nc2ccccc2)CC1 | inactive
CN1CCN(C(=O)Nc2cccc(-c3ccccc3)c2)CC1 | inactive
CC(C)(C)OC(=O)N[C@@H](Cc1ccccc1)c1nnc(SCC(N)=O)o1 | inactive
O=c1cc2c(=O)oc3cc(O)c(O)oc3c2c(O)c1O | 0.447 µM (active)
N#Cc1c(-c2ccccc2Cl)c2c([nH]c1=O)-c1ccccc1OC2 | inactive
CC(C)(C)c1ccc(NC(=S)NCc2cccnc2)cc1 | inactive
COC(=O)c1[nH]c2cc(OC)ccc2c1NC(=O)c1c(F)cccc1F | inactive
CCCCn1cc([N+](=O)[O-])nc1C | inactive
CN(CC(O)CN1CCOCC1)S(=O)(=O)O (centres undefined) | inactive
Cc1onc(-c2c(F)cccc2Cl)c1C(=O)N=C(N)N1CC(C)OC(C)C1 (centres undefined) | inactive
COc1ccc(OC)c(-c2c3cc(O)c(=O)cc-3oc3cc(O)c(O)cc23)c1 | 2.24 µM (active)
COc1ccccc1NC(=O)OCC#CCOC(=O)Nc1ccccc1OC | inactive
O=C1c2ccccc2C(=O)c2c(Nc3ccc(CCO)cc3)ccc(O)c21 | 0.794 µM (active)
Cc1ccc(CN(C(=O)c2cc(=O)c3cc(C)cc(C)c3o2)C2CCS(=O)(=O)C2)cc1 (centres undefined) | inactive
CCc1ccccc1NC(=S)N(CCN(C)C)C(C)c1ccccn1 (centres undefined) | 6.12 µM (active)
Cc1c(Cl)cccc1NC(=S)N(CCN(C)C)C(C)c1ccccn1 (centres undefined) | 4.34 µM (active)
CC(C)N(CCn1cnc2c([nH]c3ccccc32)c1=O)C(C)C | inactive
CCOC(=O)c1c(C)n(C)c2ccc(OC)c(NC(=O)CCN3CCC(Cc4ccccc4)CC3)c12 | inactive
Cn1c(=O)c2cc3ccccc3nc2n(C)c1=O | inactive
Cc1cc([N+](=O)[O-])nn1CC(=O)N/N=C/c1ccccc1F | inactive
O=C(O)c1cccnc1C(=O)O | 14.1 µM (active)
O=C1CC(Sc2ccc(Cl)cc2)C(=O)N1c1ccc2c(c1)OCCO2 (centres undefined) | inactive
Nc1c(C(=O)NCC2CCCO2)sc2nc3c(c(-c4ccco4)c12)CC/C3=C\c1ccco1 (centres undefined) | 12.6 µM (active)
CCCOc1ccc(CSC(=N)N)cc1C(=O)OC | inactive
c1ccc(-c2nnc(N3CCN(c4ccccc4)CC3)nc2-c2ccccc2)cc1 | inactive

SMILES | Potency
Cc1ccncc1C(N)=O | inactive
NC(Cc1ccc(O)c(O)c1)C(=O)O (centres undefined) | 1.12 µM (active)
COc1cccc(/C=N/NC(=O)C(C)Cn2cnc3ccccc32)c1 (centres undefined) | inactive
Cc1cc(NC(=O)Nc2cc(Cl)ccc2C)no1 | inactive
CCCCNC(=O)Nc1ccccc1CC | inactive
C=C(C)C(=O)Nc1cccnc1Oc1ccc(F)cc1F | inactive
CCCCCCC(=O)N(O)C1CC(=O)N(c2ccc(F)cc2)C1=O (centres undefined) | inactive
COc1cc(/C=N/n2c(-c3ccccc3)n[nH]c2=S)cc(OC)c1O | inactive
CCC1(CC)Nc2ccccc2C(=O)N1c1ccc(OC)cc1 | inactive
NC(=S)N/N=C/c1ncc(C(F)(F)F)cc1Cl | 25.1 µM (active)
O=C(O)c1ccccc1N/N=C/c1cc(Br)cc(Br)c1O | inactive
COc1cccc(C2/C(=C(/O)c3ccccc3)C(=O)C(=O)N2Cc2ccco2)c1 (centres undefined) | inactive
Nc1nc(-c2ccccc2)c(N=Nc2cccc3ccccc23)s1 | 1.94 µM (active)
CC(C)c1nc(C#N)c(NN)o1 | inactive
c1ccc(-c2ccc(-c3ccccn3)nn2)nc1 | 2.82 µM (active)
CCn1c(NC(=O)c2ccccc2F)c(-c2cccs2)c(=O)c2ccccc21 | inactive
O=c1[nH]nc(N2CCOCC2)c(=O)[nH]1 | inactive
N[C@H](Cc1ccc(O)c(O)c1)C(=O)O | 8.91 µM (active)
O=C(N/N=C/c1ccc2c(c1)OCCO2)c1ccncc1 | inactive
C/C(=N\Nc1ccc(C#N)cc1[N+](=O)[O-])c1ccc(O)cc1 | inactive
CCNC(=O)NC(=O)c1csc([N+](=O)[O-])c1 | inactive
Cc1ccc(S(=O)(=O)NC(=O)Nc2ccc(OC(F)F)cc2)cc1 | inactive
Cc1cc(N2CCOCC2)n2ncc(-c3ccc(Cl)cc3)c2n1 | inactive
O=C(CN1CCN(C(c2ccccc2)c2ccccc2)CC1)N1N=CCC1c1ccccc1 (centres undefined) | inactive
